Screening data from PubChem BioAssay.
IL1B secr inh: inflammasome signaling inhibition, IL-1 beta readout; 360,000 tested, 4.7% active; activity change, % at 57.5 µM; AID 743279; THP-1 LPS/ATP IL-1B secretion, AlphaLISA, 16 h; stronger effect = lower value; in the data active = activity change below about -50%; inconclusive = mostly about -30% to -49%
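Secreted IL-1B measured by AlphaLISA bead assay after 16 h compound exposure of THP-1 cells; compounds (final up to 57.5 uM) added 1 h before LPS (250 ng/mL) and ATP (1.25 mM) stimulation; lower signal means less secretion.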
uPA surface inh: cell surface uPA generation inhibition. cell surface uPA generation assay, qHTS. 330,000 tested, 0.31% active. Potency, µM (series often up to 38.3 µM), actives largely listed as inhibitors. AID 540303; active = well fitted inhibition curve with a large enough effect; inconclusive = small, poorly fitted or top-dose-only effect; inactive = no such curve, though single readings can be large or run the other way; tested in mouse RAW 264.7 cells; also: nearly all actives have a fitted effect of over 55% in size
DT40 TDP1 CPT: DT40-hTDP1 cell growth loss with CPT; AID 686979; 420,000 tested, 12% active; Potency, µM (doses to about 46.2 µM), actives largely listed as inhibitors; chicken DT40 Tdp1-/-;hTDP1 cells + 20 nM CPT, ATP luminescence, 48 h; also: nearly all actives have a fitted effect of over 55% in size
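Chicken DT40 Tdp1-/- cells complemented with human TDP1, 400 cells/well, exposed to compounds plus 20 nM camptothecin for at least 48 h at 37 C; viability read as ATP content by CellTiter-Glo luminescence.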
HT1080NT lethal: kills 2HG-producing HT-1080-NT fibrosarcoma cells; AID 686970; 360,000 tested, 1.6% active; Potency, µM (doses to about 46.1 µM), most hits filed as cytotoxic; HT-1080-NT fibrosarcoma viability, CellTiter-Glo ATP luminescence, 48 h;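 also: NT is the 2HG producing partner of a matched IDH1 knockdown line; nearly all actives have a fitted effect of over 55% in size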
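Viability of the 2HG-overproducing fibrosarcoma line after 48 hours of compound exposure at 37 degrees C was determined by luminescence with CellTiter-Glo, and concentration-effect curves were then fitted and categorized.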
HT1080 IDH1KD tx: HT-1080 IDH1 knockdown cell toxicity (counter line) | HT-1080 IDH1 knockdown viability, ATP luminescence, 48 h | Potency, µM (doses to about 46.1 µM), hits mostly cytotoxic | 360,000 tested, 2% active
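HT-1080-IDH1KD cells (IDH1 knocked down), 750/well in RPMI with 5% FBS, treated with compound 48 h at 37 degrees C. Viability by CellTiter-Glo luminescence, normalised to DMSO and no-cell wells; concentration-response curves classed.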
TDP1 cell noCPT: qHTS for Inhibitors of human tyrosyl-DNA phosphodiesterase 1 (TDP1): qHTS in cells in absence of CPT. AID 686978, 2013. Potency, µM (doses to about 46.2 µM), hits mostly inhibitors. 420,000 tested, 15% active. DT40 Tdp1-/- hTDP1 cells, no CPT, ATP luminescence, 48 h; also: nearly all actives have a fitted effect of over 55% in size
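Chicken DT40 Tdp1-/- cells complemented with human TDP1, screened without camptothecin (DMSO vehicle only), 400 cells/well. Compounds pin-transferred, cells incubated at 37 °C for at least 48 hr. Growth read as ATP-dependent luminescence (CellTiter-Glo, 30 min at RT).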
A number is an active result; [ ] = another dose, or the depositor's remark. Compounds with a hit are over-represented: about 19% of the library has one in this group of screens. Unless noted, calls follow the shape of the dose curve; as a rule, active = well fitted curve in the direction sought with a large enough effect; inconclusive = small, poorly fitted or top-dose-only effect, or another doubt; inactive = no such curve, though single readings can be large; an effect the other way counts as inactive or inconclusive.

For C[C@@]12CCC=C[C@H]1[C@H](c1ccc3ccccc3c1Br)N(Cc1ccccc1)C2=O the results were IL1B secr inh -55, uPA surface inh inconclusive, DT40 TDP1 CPT inconclusive, HT1080NT lethal inconclusive, HT1080 IDH1KD tx inconclusive and TDP1 cell noCPT 18µM.
For CN1CCN(S(=O)(=O)c2cccc(C(=O)Oc3ccc(Br)cc3F)c2)CC1 the results were IL1B secr inh inactive, uPA surface inh inactive, DT40 TDP1 CPT inactive, HT1080NT lethal inactive, HT1080 IDH1KD tx inactive and TDP1 cell noCPT inactive.
`COCCN=C1Sc2nc3ccc(C)cc3cc2CN1Cc1cccs1` gave IL1B secr inh -86.9, uPA surface inh inactive, DT40 TDP1 CPT inconclusive, HT1080NT lethal inactive, HT1080 IDH1KD tx inactive and TDP1 cell noCPT 20.6µM.
For Cc1cc(C)n2c(Nc3c(C)cccc3C)c(-c3cccnc3)nc2n1 the results were IL1B secr inh inactive, DT40 TDP1 CPT inactive, HT1080NT lethal inactive, HT1080 IDH1KD tx inactive and TDP1 cell noCPT inactive.
`CCOC(=O)c1nc2cc3n(c(CC(C)C)c-2c1C)CC(C)=C3C` gave IL1B secr inh inactive, uPA surface inh inactive, DT40 TDP1 CPT 21µM, HT1080NT lethal inactive, HT1080 IDH1KD tx inactive and TDP1 cell noCPT inconclusive.
Screening CCCCn1c(CCNC(=O)c2ccc(F)cc2)nc2ccccc21 returned DT40 TDP1 CPT inactive and TDP1 cell noCPT inconclusive.
Screening CCOc1ccc(S(=O)(=O)NCCC(=O)N(CC)CC(=O)Nc2c(F)cccc2F)cc1 returned IL1B secr inh inactive, uPA surface inh inactive, DT40 TDP1 CPT inactive, HT1080NT lethal inactive, HT1080 IDH1KD tx inactive and TDP1 cell noCPT inconclusive.
For CSc1ccc(CN2CCC(C)(Oc3ccc(C(C)=O)cc3)C2)cc1 (stereo not drawn) the results were IL1B secr inh inactive, DT40 TDP1 CPT inconclusive, HT1080NT lethal inactive, HT1080 IDH1KD tx inactive and TDP1 cell noCPT inconclusive.
`COc1cccc(N2CCN(C(=O)C3CCN(S(=O)(=O)c4ccc5c(c4)CC(C)N5C(C)=O)CC3)CC2)c1` (stereo not drawn) gave IL1B secr inh inactive, uPA surface inh inconclusive, DT40 TDP1 CPT inconclusive, HT1080NT lethal inactive, HT1080 IDH1KD tx inactive and TDP1 cell noCPT inconclusive.
For CCOC(=O)c1c(NC(=O)c2ccccc2)sc2c(O)c(CN(CC)CC)ccc12 the results were IL1B secr inh inactive, DT40 TDP1 CPT 23.1µM, HT1080NT lethal inactive, HT1080 IDH1KD tx inconclusive and TDP1 cell noCPT 18.4µM.
Cc1cccc(OCC(=O)NCC(c2cccs2)N2CCOCC2)c1 (stereo not drawn) was read as IL1B secr inh inactive, uPA surface inh inactive, DT40 TDP1 CPT inactive, HT1080NT lethal inactive, HT1080 IDH1KD tx inactive and TDP1 cell noCPT inactive.
`COc1ccc(OC)c(CN2CCC(CNC(=O)Nc3cccc(Cl)c3)CC2)c1` gave IL1B secr inh inactive, uPA surface inh inactive, DT40 TDP1 CPT inconclusive, HT1080NT lethal inactive, HT1080 IDH1KD tx inactive and TDP1 cell noCPT inconclusive.
CCN(CC(=O)Nc1ccc(OC)c(OC)c1)S(=O)(=O)c1ccc(C)cc1 was read as IL1B secr inh inactive, uPA surface inh inactive, DT40 TDP1 CPT inconclusive, HT1080NT lethal inactive, HT1080 IDH1KD tx inactive[9.24 µM] and TDP1 cell noCPT inconclusive.
Screening COc1ccc(NC(=O)CN2C(=O)c3ccccc3S2(=O)=O)cc1OC returned IL1B secr inh -83, uPA surface inh inactive, DT40 TDP1 CPT inactive, HT1080NT lethal inactive, HT1080 IDH1KD tx inactive and TDP1 cell noCPT inactive.
Screening CCC1CN(C(=O)N2CCC(C(=O)N3CCN(c4cccc(C)c4C)CC3)CC2)c2ccccc2O1 (stereo not drawn) returned DT40 TDP1 CPT 7.31µM and TDP1 cell noCPT 5.8µM.
Screening CN1CCN(C(=O)CSc2nc3ccc(NC(=O)c4ccccc4F)cc3s2)CC1 returned IL1B secr inh inactive, uPA surface inh inconclusive, DT40 TDP1 CPT inconclusive, HT1080NT lethal inactive, HT1080 IDH1KD tx inactive and TDP1 cell noCPT inconclusive.
Screening CC(C)(C)c1ccc(-c2cc(-c3ccccc3O)[nH]n2)cc1 returned IL1B secr inh -98.6, uPA surface inh inactive, DT40 TDP1 CPT inconclusive, HT1080NT lethal inconclusive, HT1080 IDH1KD tx 14.6µM and TDP1 cell noCPT inconclusive.
